Test results as given in PubChem BioAssay.
Active and inactive are the calls of the source. Rule as the data show it: active = fold change permeability below about 0.7 or above about 1.3; inactive = in between.

assay: compounds altering in vitro BBB leakiness – cell-based, FITC-avidin fluorescence, HTS, primary screen (AID 1963498); conditions: brain endothelial barrier, actives lie on both sides; also: test concentration not given here

SMILES | fold change permeability
CC(=O)O[C@H]1CC[C@@]2(C)C(=CC[C@@H]3[C@@H]2CC[C@]2(C)C(c4cccnc4)=CC[C@@H]32)C1 | 1.8 (active)
O=C(O)CN(CCN(CC(=O)O)CC(=O)O)CCN(CC(=O)O)CC(=O)O | 1 (inactive)
Cc1ccccc1/C=C/C1=NCCN1 | 0.7 (active)
CCCCCCCCCC[Si](C)(C)CCC(=O)NC(Cc1ccc(C)cc1)c1ccccc1 (configuration not stated) | 0.8 (inactive)
NC(Cc1ccc(Cl)cc1)C(=O)O (configuration not stated) | 0.9 (inactive)
CC(C)[C@H]1c2ccc(F)cc2CC[C@@]1(CCN(C)CCCc1nc2ccccc2[nH]1)OC(=O)C1CC1 | 1.3 (active)
Cc1cc(N)c2ccccc2[n+]1CCCCCCCCCC[n+]1c(C)cc(N)c2ccccc21 | 1.6 (active)
N[C@@H](Cc1cnc[nH]1)C(=O)O | 0.9 (inactive)
CCCCn1c(-c2ccccc2)nc(-c2ccccc2)c1CN(Cc1ccc2c(c1)OCO2)Cc1ccc2c(c1)OCO2 | 1.3 (active)
OCCN1CCN(CCCN2c3ccccc3Sc3ccc(Cl)cc32)CC1 | 1.2 (inactive)
CCc1c(C)[nH]c2c1C(=O)C(CN1CCOCC1)CC2 (configuration not stated) | 1 (inactive)
NC1=NCC2c3ccccc3Cc3ccccc3N12 (configuration not stated) | 0.8 (inactive)
CNCCCC1c2ccccc2C=Cc2ccccc21 | 1.1 (inactive)
CC(=O)c1ccc2c(c1)N(CCCN(C)C)c1ccccc1S2 | 1.6 (active)
Cc1cc(N2C[C@@H](C)N[C@@H](C)C2)ncc1-c1ccc(-c2nc3c(ccn3C)c(=O)[nH]2)cc1 | 1.3 (active)
C=CCN1CCc2cc(O)c(O)cc2C(c2ccccc2)C1 (configuration not stated) | 0.7 (active)
O=C(O)Cc1ccc(O)c(O)c1 | 1 (inactive)
NC(=O)NO | 1.1 (inactive)
Cc1ccc(S(=O)(=O)N[C@@H](Cc2ccccc2)C(=O)CCl)cc1 | 1.8 (active)
C/C(=C\c1ccc(C(=O)O)cc1)c1ccc2c(c1)C(C)(C)CCC2(C)C | 1.7 (active)
Cc1nc2ccccn2c(=O)c1CCN1CCC(C(=O)c2ccc(F)cc2)CC1 | 1.1 (inactive)
NC1(C(=O)O)CCc2cc(C(=O)O)ccc21 (configuration not stated) | 1.1 (inactive)
